Values joined by “and” are separate entries in the source; they are usually repeats but may differ in a detail not shown here. Equal entries are not always repeated. Screen size: about 5,500 compounds; about 2,000 (36%) were called active. Not shown: some 18% with an inconclusive outcome. Rule as the data show it: active = normalized growth mostly below about 0.91 (no sharp cut-off); inconclusive = no clear call, values can overlap the other calls; inactive = mostly above about 0.92. The list shows a part of the results.
Experiment: chemical genetic growth profiling, strain panel (AID 1159580);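 also: tested at 20 µM; growth read once vehicle control cultures reached saturation at 30 °C; 1 = growth at the plate median or of vehicle wells; lower values mean less growth of the strain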
Details: S. cerevisiae deletion strains, growth OD

Measured: normalized growth

CN[C@@H]1C(OC2[C@H](O[C@H]3[C@H](O)[C@@H](O)[C@H](N=C(N)N)[C@@H](O)[C@@H]3N=C(N)N)OC(C)[C@]2(O)CO)OC(CO)C(O)C1O (some centres not stated)
inactive: locus YAL021C, strain ccr4, hits give low values 1.02 | locus YAL026C, strain drs2, hits give low values 1.02 | locus YAL030W, strain snc1, hits give low values 0.997 | locus YBL061C, strain skt5, hits give low values 0.996 | locus YBR009C, strain hhf1, hits give low values 1.01 | locus YBR021W, strain FUR4, hits give low values 0.988 | locus YBR023C, strain chs3, hits give low values 1.01 | locus YBR171W, strain sec66, hits give low values 0.996 | locus YBR229C, strain ROT2, hits give low values 0.993 | locus YBR231C, strain swc5, hits give low values 1.01 | locus YBR279W, strain paf1, hits give low values 1.01 | locus YCL011C, strain gbp2, hits give low values 1.05 | locus YCL016C, strain dcc1, hits give low values 1.02 | locus YCL029C, strain bik1, hits give low values 0.978 | locus YCL069W, strain vba3, hits give low values 1.03 | locus YCR088W, strain abp1, hits give low values 0.994 | locus YDL005C, strain med2, hits give low values 0.998 | locus YDL035C, strain GPR1, hits give low values 1.03 | locus YDL040C, strain nat1, hits give low values 0.999 | locus YDL074C, strain BRE1, hits give low values 0.989 | locus YDL101C, strain DUN1, hits give low values 0.979 | locus YDL185W, strain tfp1, hits give low values 0.984 | locus YDL192W, strain arf1, hits give low values 0.989 | locus YDR001C, strain nth1, hits give low values 1.02 | locus YDR069C, strain doa4, hits give low values 1 | locus YDR101C, strain arx1, hits give low values 0.992 | locus YDR137W, strain rgp1, hits give low values 0.998 | locus YDR159W, strain sac3, hits give low values 0.982 | locus YDR162C, strain NBP2, hits give low values 1.01 | locus YDR195W, strain ref2 0.942 | locus YDR297W, strain sur2, hits give low values 1 | locus YDR318W, strain mcm21, hits give low values 0.98 | locus YDR334W, strain swr1, hits give low values 1.02 | locus YDR335W, strain msn5, hits give low values 1.01 | locus YDR388W, hits give low values 0.975 | locus YDR392W, strain spt3, hits give low values 1.02 | locus YDR502C, strain sam2, hits give low values 0.985 | locus YEL003W, strain gim4, hits give low values 1 | locus YEL037C, strain rad23, hits give low values 1.01 | locus YEL061C, strain CIN8 (second series), hits give low values 1.01 | locus YEL061C, strain CIN8, hits give low values 0.995 | locus YER015W, strain faa2, hits give low values 1.01 | locus YER016W, strain bim1, hits give low values 1 | locus YER110C, hits give low values 0.97 | locus YER111C, strain swi4, hits give low values 1.01 | locus YER155C, strain BEM2 (second series), hits give low values 0.994 | locus YER155C, strain BEM2, hits give low values 0.987 | locus YER167W, strain BCK2, hits give low values 0.99 | locus YFR010W, strain ubp6, hits give low values 0.993 | locus YGL078C, strain dbp3, hits give low values 0.97 | locus YGL086W, strain mad1, hits give low values 1 | locus YGL167C, strain pmr1, hits give low values 0.996 | locus YGL173C, strain kem1, hits give low values 1.02 | locus YGL227W, strain vid30, hits give low values 0.993 | locus YGL240W, strain doc1, hits give low values 1.01 | locus YGL248W, strain PDE1, hits give low values 0.975 | locus YGL253W, strain hxk2, hits give low values 1.02 | locus YGR135W, strain pre9, hits give low values 0.956 | locus YGR229C, strain SMI1, hits give low values 1.02 | locus YGR252W, strain gcn5, hits give low values 0.943 | locus YHR013C, strain ard1, hits give low values 1.03 | locus YHR027C, strain rpn1, hits give low values 1.01 | locus YHR030C, strain SLT2, hits give low values 0.993 and 1.03 | locus YHR079C, strain IRE1 (second series), hits give low values 0.98 | locus YHR079C, strain IRE1, hits give low values 1.03 | locus YHR094C, strain hxt1, hits give low values 0.972 | locus YHR129C, strain ARP1, hits give low values 0.998 | locus YHR142W, strain chs7, hits give low values 1.02 | locus YHR200W, strain rpn10, hits give low values 0.981 | locus YIL066C, strain RNR3, hits give low values 0.992 | locus YIL073C, strain SPO22, hits give low values 0.958 | locus YIL125W, strain kgd1, hits give low values 0.981 | locus YIR030C, strain dcg1, hits give low values 0.975 | locus YJL092W, strain hpr5, hits give low values 0.999 | locus YJL095W, strain BCK1 (second series), hits give low values 1 | locus YJL095W, strain BCK1, hits give low values 0.975 and 1.05 | locus YJL115W, strain asf1, hits give low values 1 | locus YJL129C, strain trk1, hits give low values 0.981 | locus YJL134W, strain LCB3, hits give low values 0.99 | locus YJL154C, strain vps35, hits give low values 1.01 | locus YJL164C, strain tpk1, hits give low values 1.02 | locus YJL166W, strain qcr8, hits give low values 1.02 | locus YJL168C, strain set2, hits give low values 0.973 | locus YJL187C, strain SWE1 (second series), hits give low values 0.981 | locus YJR043C, strain POL32, hits give low values 1.04 | locus YJR066W, strain TOR1, hits give low values 0.975 | locus YJR075W, strain HOC1, hits give low values 0.985
